Screening results as filed in PubChem.
GDH-TPI inh = inhibits GDH-TPI coupling enzymes, artifact for Mtb FBA screen | AID 588335 | inhibition, % at 4.8 µM | GDH-TPI coupled enzyme counterscreen, NADH absorbance | 1.2% of 360,000 active; in the data active = inhibition above about 30%;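 note: 0% = DMSO wells and 100% = wells lacking the enzyme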
Mtb betalactam = beta-lactam sensitization of Mtb H37Rv; M. tuberculosis H37Rv growth with meropenem, percent inhibition; inhibition, % at 25 µM; 0.27% of 330,000 active; AID 434955; call rule not given here;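 note: growth measured after seven days incubation then overnight dye step; 0% = bacteria only wells and 100% = bacteria with antibiotic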
Mtb FBA inh = Mtb fructose-bisphosphate aldolase inhibition; purified M. tuberculosis FBA, fluorescence read-out; inhibition, % at 1 µM; 2.3% of 360,000 active; AID 588726; in the data active = inhibition above about 27%;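 note: 0% = vehicle and 100% = reference inhibitor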
Rv3671c inh = inhibits the M. tuberculosis serine protease Rv3671c; inhibition, % at 5.96 µM; 0.048% of 320,000 active; in the data active = inhibition above about 38%;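 note: extracellular domain of Rv3671c used as enzyme; 0% = enzyme with DMSO and 100% = no enzyme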
UGM FP inh = Mtb UDP-galactopyranose mutase inhibition; P9WIQ1; purified UGM, fluorescence polarization probe displacement; inhibition, % at 10 µM; 0.06% of 320,000 active; AID 504406; in the data active = inhibition above about 10%, passing the limit was not always enough
RecA splice inh = inhibitors of M. tuberculosis RecA intein splicing; P9WHJ3; cell-free RecA intein splicing, fluorescence; inhibition, % (concentration not given with the values); 0.75% of 290,000 active; AID 2221; in the data active = inhibition above about 30%;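 note: 0% = vehicle wells and 100% = reference inhibitor control wells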
Numbers without * were called inactive. Only some compounds are listed: those with a hit (about 4% of all), similar ones and a draw of the others.

COc1ccc(C(=O)c2cnc(/N=C/N(C)C)s2)cc1 was read as GDH-TPI inh 33*, Mtb betalactam 7, Mtb FBA inh 2, Rv3671c inh -16, UGM FP inh 3 and RecA splice inh -6.
O=C1NC(Cc2ccc(O)cc2)c2nc3ccc(Cl)cc3c(=O)n2-c2ccc(Cl)cc21 (stereo unspecified) was read as Mtb betalactam 1, Rv3671c inh -4 and UGM FP inh 0.
Screening O=C(CCl)N=c1sccn1Cc1ccc(Cl)cc1Cl returned GDH-TPI inh -4, Mtb betalactam 100, Mtb FBA inh -1, Rv3671c inh 2, UGM FP inh 0 and RecA splice inh 44*.
`COc1ccc(CN2CCN(c3cc(C)nc4c5c(C)cc(C)nc5nn34)CC2)cc1F` gave GDH-TPI inh 5, Mtb betalactam -1, Mtb FBA inh 125*, Rv3671c inh 4, UGM FP inh 1 and RecA splice inh -10.
CN(C)c1ncc(S(=O)(=O)c2ccc(Cl)cc2)c(-c2ccccc2)n1 was read as GDH-TPI inh 4, Mtb betalactam 3, Mtb FBA inh 1, Rv3671c inh 5, UGM FP inh -1 and RecA splice inh 5.
CC(C)(C)c1ccc(OC(=O)c2ccc(-n3cncn3)nc2)cc1 was read as Mtb betalactam 85, Rv3671c inh 5 and UGM FP inh -3.
Screening COC(=O)[C@@H]1[C@@H](C(=O)OC)C2(c3ccccc3-c3ccccc32)N(c2ccc(Cl)cc2)N1C#N returned GDH-TPI inh 13, Mtb betalactam 18, Mtb FBA inh 0, Rv3671c inh -14, UGM FP inh 0 and RecA splice inh 51*.
C1=C(c2ccccc2)Nc2ncnn2C1c1ccccc1 (stereo unspecified) was read as GDH-TPI inh -3, Mtb betalactam 59, Mtb FBA inh 14, Rv3671c inh 4, UGM FP inh 1 and RecA splice inh -267.
For COc1ccc(C)cc1N(C(=O)c1ccco1)C(C(=O)NC1CCCC1)c1cc(OC)c(OC)c(OC)c1 (stereo unspecified) the results were GDH-TPI inh -11, Mtb betalactam -2, Mtb FBA inh 0, Rv3671c inh -9, UGM FP inh 0 and RecA splice inh 12.
`O=C(CCc1ccc(O)c(O)c1)N/N=C/c1ccc2c(c1)OCO2` gave GDH-TPI inh 2, Mtb betalactam 6, Mtb FBA inh 4, Rv3671c inh 4, UGM FP inh 5 and RecA splice inh -7.
COc1ccc(-c2nc3cc(C)ccn3c2NCC2CCCO2)cc1OC (stereo unspecified) was read as GDH-TPI inh 0, Mtb betalactam -7, Mtb FBA inh 4, Rv3671c inh -2, UGM FP inh -1 and RecA splice inh -15.
CC[C@@]1(O)C(=O)OCc2c1cc1n(c2=O)Cc2cc3c(CN(C)C)c(O)ccc3nc2-1 was read as GDH-TPI inh 34*, Mtb betalactam 0, Mtb FBA inh 8, Rv3671c inh 6, UGM FP inh 34* and RecA splice inh inactive.
`O=C(N/C(=C/c1cccc(Br)c1)C(=O)N1CCOCC1)c1ccco1` gave GDH-TPI inh 3 and Mtb FBA inh 0.
COc1ccccc1NC(=S)N/N=C/c1ccc(O)cc1 was read as GDH-TPI inh 33*, Mtb betalactam 1, Mtb FBA inh 3, Rv3671c inh -9, UGM FP inh -2 and RecA splice inh 3.
Screening CCCCCCNC(=O)C(C#N)c1nc2ccccc2nc1N1CCOCC1 (stereo unspecified) returned GDH-TPI inh 4, Mtb betalactam 2, Mtb FBA inh 2, Rv3671c inh 1, UGM FP inh 14* and RecA splice inh -22.
For CC(=O)C1=C(O)C(=O)N(c2ccc(S(=O)(=O)Nc3nccs3)cc2)C1c1ccc(F)cc1 (stereo unspecified) the results were GDH-TPI inh 32*, Mtb betalactam -9, Mtb FBA inh -2, Rv3671c inh 7, UGM FP inh 1 and RecA splice inh 4.
`O=C(O)CCNc1nc(-c2ccccc2)c2cc(Br)ccc2n1` gave GDH-TPI inh 6, Mtb betalactam 3, Mtb FBA inh 11, UGM FP inh -1 and RecA splice inh -36.
For C=CCNC(=O)CSc1nc2sc3c(c2c(=O)n1CCCOC)CCC3 the results were GDH-TPI inh 35*, Mtb betalactam 0, Mtb FBA inh 11, Rv3671c inh 4, UGM FP inh 2 and RecA splice inh 0.
`Oc1ccc(N=Nc2ccccc2)o1` gave GDH-TPI inh 2, Mtb betalactam 58, Mtb FBA inh -6, Rv3671c inh -2, UGM FP inh 0 and RecA splice inh 3.
